Results as given in PubChem BioAssay (NCI).
About 83,000 compounds went through this panel and 20% of them were active in at least one assay; those are over-represented in the sample as a whole.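 48-hour exposure, single concentration, 96-well plates; percent growth endpoint where 0 means no net growth. Active: below 10.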 Unmarked numbers belong to inactive results. Calls of active or inactive are those of the source.

Legend:
Experiment in all cases: NCI-60 one-dose screen, 48 h (100 = growth as untreated, 0 = no growth, -100 = all killed)
Conditions in all cases: 10 µM unless noted
NCI-H23 lung = system: NCI-H23 lung
NCI-H322M lung = system: NCI-H322M lung
HOP-62 NSCLC = system: HOP-62 NSCLC
NCI-H460 lung = system: NCI-H460 lung
HOP-92 NSCLC = system: HOP-92 NSCLC
NCI-H522 lung = system: NCI-H522 lung
A549/ATCC NSCLC = system: A549/ATCC NSCLC
786-0 renal = system: 786-0 renal
COLO 205 colon = system: COLO 205 colon
DU-145 prostate = system: DU-145 prostate
K-562 leukemia = system: K-562 leukemia
MALME-3M melanoma = system: MALME-3M melanoma
MDA-MB-231 breast = system: MDA-MB-231 breast
SF-268 CNS = system: SF-268 CNS
SF-295 CNS = system: SF-295 CNS
SF-539 CNS = system: SF-539 CNS
UACC-257 melanoma = system: UACC-257 melanoma
M14 melanoma = system: M14 melanoma
RXF 393 renal = system: RXF 393 renal

ClCCN(CCCl)c1ccc(/C=N/Nc2ncnc3nc[nH]c23)cc1
growth (NCI-H23 lung): 68.8% | growth (NCI-H322M lung): 97.7% | growth (HOP-62 NSCLC): 82% | growth (NCI-H460 lung): 39.1% | growth (HOP-92 NSCLC): 81.3% | growth (NCI-H522 lung): 61% | growth (A549/ATCC NSCLC): 87.7% | growth (786-0 renal): 80.2% | growth (COLO 205 colon): 90.5% | growth (DU-145 prostate): 62.8% | growth (K-562 leukemia): 61.2% | growth (MALME-3M melanoma): 106% | growth (MDA-MB-231 breast): 96.2% | growth (SF-268 CNS): 58.9% | growth (SF-295 CNS): 57.8% | growth (SF-539 CNS): 72.7% | growth (UACC-257 melanoma): 106% | growth (M14 melanoma): 76.7%

COC(=O)[C@@H](C[C@H](Cc1ccccc1)NC(=O)c1csc([C@@H](C[C@H](C(C)C)N(C)C(=O)[C@@H](NC(=O)[C@H]2CCCCN2C)C(C)C)OC(C)=O)n1)NC(=O)OCc1ccccc1
growth (NCI-H23 lung): 35.1% [9.5 µM] | growth (NCI-H322M lung): 43.1% [9.5 µM] | growth (HOP-62 NSCLC): 12.1% [9.5 µM] | growth (NCI-H460 lung): 5.31% [9.5 µM] (active) | growth (NCI-H522 lung): -45.5% [9.5 µM] (active) | growth (A549/ATCC NSCLC): 14.1% [9.5 µM] | growth (786-0 renal): 15.8% [9.5 µM] | growth (COLO 205 colon): -65.4% [9.5 µM] (active) | growth (DU-145 prostate): -3.78% [9.5 µM] (active) | growth (K-562 leukemia): 2.99% [9.5 µM] (active) | growth (MALME-3M melanoma): -42.5% [9.5 µM] (active) | growth (MDA-MB-231 breast): 18.6% [9.5 µM] | growth (RXF 393 renal): 39.8% [9.5 µM] | growth (SF-268 CNS): 15.2% [9.5 µM] | growth (SF-295 CNS): 3.92% [9.5 µM] (active) | growth (SF-539 CNS): -19.1% [9.5 µM] (active) | growth (UACC-257 melanoma): 6.49% [9.5 µM] (active) | growth (M14 melanoma): -41.7% [9.5 µM] (active)

CN(C)C1C(=O)C(C(N)=O)=C(O)C2(O)C(=O)C3=C(O)c4c(O)cccc4C(C)(O)C3CC12.[Cl][Sb]([Cl])[Cl] (configuration not stated)
growth (NCI-H23 lung): 46.1% | growth (NCI-H322M lung): 46.3% | growth (HOP-62 NSCLC): 45.8% | growth (NCI-H460 lung): 4.47% (active) | growth (HOP-92 NSCLC): -5.57% (active) | growth (NCI-H522 lung): 4.59% (active) | growth (A549/ATCC NSCLC): 26.1% | growth (786-0 renal): 26.6% | growth (COLO 205 colon): 96.5% | growth (DU-145 prostate): 60% | growth (K-562 leukemia): 22.9% | growth (MALME-3M melanoma): -21.2% (active) | growth (MDA-MB-231 breast): 79.1% | growth (RXF 393 renal): 59.2% | growth (SF-268 CNS): 29.7% | growth (SF-295 CNS): -3.24% (active) | growth (SF-539 CNS): 20.9% | growth (UACC-257 melanoma): 30.1% | growth (M14 melanoma): 37%

CCCCOc1ccc(C(N)Cc2ccccc2)cc1 (configuration not stated)
growth (NCI-H23 lung): 104% | growth (NCI-H322M lung): 92.4% | growth (HOP-62 NSCLC): 107% | growth (NCI-H460 lung): 95.5% | growth (HOP-92 NSCLC): 41% | growth (NCI-H522 lung): 93% | growth (A549/ATCC NSCLC): 90% | growth (786-0 renal): 75.3% | growth (COLO 205 colon): -43.2% (active) | growth (DU-145 prostate): 109% | growth (K-562 leukemia): 54.2% | growth (MALME-3M melanoma): 106% | growth (MDA-MB-231 breast): 75.1% | growth (RXF 393 renal): 104% | growth (SF-268 CNS): 85.4% | growth (SF-295 CNS): 113% | growth (SF-539 CNS): 102% | growth (M14 melanoma): 87.1%

CC1=C(O)[C@@](C)(CCCCC[C@H](C)CCCCc2ccc(O)cc2)OOC1=O
growth (NCI-H23 lung): 85.2% | growth (NCI-H322M lung): 94.6% | growth (HOP-62 NSCLC): 91.1% | growth (NCI-H460 lung): 108% | growth (HOP-92 NSCLC): 75.2% | growth (NCI-H522 lung): 64.5% | growth (A549/ATCC NSCLC): 96.9% | growth (786-0 renal): 105% | growth (COLO 205 colon): 107% | growth (DU-145 prostate): 113% | growth (K-562 leukemia): 94.4% | growth (MALME-3M melanoma): 87.3% | growth (MDA-MB-231 breast): 85.2% | growth (RXF 393 renal): 111% | growth (SF-268 CNS): 110% | growth (SF-295 CNS): 90.4% | growth (SF-539 CNS): 101% | growth (UACC-257 melanoma): 89.8% | growth (M14 melanoma): 96.6%
